Assay results published in PubChem BioAssay AID463173 (ICCB-Longwood Screening Facility, Harvard Medical School, 2010).
The campaign covered roughly 52,000 compounds. About 1,700 (3.3%) were called active. No stated cut-off is given here; in the data, active means survival mostly below about 52% (no sharp cut-off); inactive means mostly above about 56%. The full list was thinned out, with actives kept by preference.

The compounds below were run on Wild type (assay: S. aureus survival, RN4220 and DeltatarO strains – OD600, teichoic acid synthesis inhibitors, primary screen (AID 463173)). Conditions: S. aureus RN4220 wild type/DeltatarO growth, OD600, 18 h, hits give low values, screened at 18.75 µg/mL (by protocol).

Compound | survival
Cc1nc(-c2ccccc2)sc1-c1ccc(SCC(=O)Nc2cccc(C(F)(F)F)c2)nn1 | 67% (inactive)
O=C(CCSCc1cccc(Cl)c1)N1CCN(c2ccc(Cl)cc2)CC1 | 80% (inactive)
Cc1ccc(Cl)cc1NCc1nnc2n1CCCCC2 | 75% (inactive)
CC(=O)c1cccc(-n2c(=O)c3c4c(sc3n(Cc3ccccc3Cl)c2=O)CN(C(C)=O)CC4)c1 | 88% (inactive)
Cc1ccc(NC(=O)C2CCCN2S(=O)(=O)c2ccc3c(c2)CCCC(=O)N3)cc1Cl (configuration not stated) | 113% (inactive)
CC1=C(C(=O)NCCc2ccc(Cl)cc2)C2(CCCCC2)OC1=O | 73% (inactive)
COc1ccc(Nc2ncnc3sc4c(c23)CCCC4)cc1 | 73% (inactive)
COc1ccccc1Nc1c2c(nc3ccc(NC(=O)c4cccc(F)c4)cc13)CCCC2 | 35% (inactive)
COc1ccc(CCNC(=O)CSc2nc3ccccc3nc2Cc2ccc(Cl)cc2)cc1OC | 10% (active)
Cc1nn(C(=O)c2ccccc2)c(C)c1S(=O)(=O)N1CCCCCC1 | 80% (inactive)
Cc1cccc(Nc2nc(-c3ccccc3)nc3ccccc23)c1 | -1% (active)
Cc1cn(C)c(CC(=O)N2CCN(c3ccccc3F)CC2)c1C(=O)O | 69% (inactive)
Cc1cc(Cl)ccc1NC(=O)CCCn1nc(C)c2c(C)n(-c3ccccc3)nc2c1=O | 118% (inactive)
COc1ccc(Nc2ncnc3c2cnn3-c2ccc(C)cc2)cc1Cl | 133% (inactive)
COc1cc(Cl)c(C)cc1NC(=O)CC(c1ccc(F)cc1)N1Cc2ccccc2C1=O (configuration not stated) | -2% (active)
CCCCCn1c(C(C)NC(=O)c2ccccc2)nc2ccccc21 (configuration not stated) | 77% (inactive)
Cc1ccc(NC(=O)CSc2nc3n[nH]c(C)c3c(=N)n2-c2cccc(C)c2)cc1 | -6% (active)
CCCn1c2ccccc2c2cnn(CC(=O)N(CCCOC(C)C)Cc3ccco3)c(=O)c21 | 76% (inactive)
CC1Cc2ccccc2N1C(=O)c1cc2n(n1)C(C(F)(F)F)CC(c1ccco1)N2 (configuration not stated) | 110% (inactive)
Cc1ccc(NC(=O)NCCOCCn2c(=O)oc3ccccc32)c(C)c1 | 88% (inactive)
CCc1cccc(C)c1NC(=O)c1cc(C)nc2c1c(C)nn2-c1cccc(Cl)c1C | 78% (inactive)
COc1ccccc1-c1c(C)nn2c(N3CCN(c4ccccc4)CC3)cc(C)nc12 | 70% (inactive)
Cc1ccccc1-c1ccnc2c(-c3ccc(F)cc3)c(C)nn12 | -13% (active)

Compound | survival
COC(=O)c1cc2oc3ccccc3c2n1Cc1nc(-c2cccc(C)c2)oc1C | 72% (inactive)
CC(C)N(C(=O)CSc1nc2ccc(Cl)cc2[nH]1)c1ccccc1 | 81% (inactive)
Clc1ccc(CNc2ccccn2)cc1 | 98% (inactive)
Cc1ccc(NC(=O)CN2CCCN(Cc3ccccc3Cl)S2(=O)=O)c(C)c1 | -1% (active)
COC(=O)c1ccc(NC(=O)CSc2nc(=O)n(Cc3ccco3)c3c2CCC3)cc1 | 126% (inactive)
CCc1nnc(NC(=O)c2cc(=O)c3cc(C)c(C)cc3o2)s1 | 74% (inactive)
COc1ccccc1CCNC(=O)C1CCN(c2nc3ccccc3nc2C(F)(F)F)CC1 | 121% (inactive)
CCn1c2ccccc2c2cc(NC(=O)COc3cc(C)ccc3C)ccc21 | 18% (inactive)
O=C(/C=C/c1ccc(Cl)cc1)Nc1nc(-c2cccs2)ns1 | 75% (inactive)
Cc1ccccc1OCC(O)Cn1c(=N)n(CCN2CCCCC2)c2ccccc21 (configuration not stated) | 76% (inactive)
CCOC(=O)c1cnc2ccc(C(=O)OC)cc2c1Nc1ccc(OCc2ccccc2Cl)cc1 | 129% (inactive)
O=C(CCC(=O)N1CC2CCCN2c2ccccc21)NCc1ccc(F)cc1 (configuration not stated) | -2% (active)
Cc1cc(C)cc(NC(=O)CCS(=O)(=O)c2cccc3nsnc23)c1 | 64% (inactive)
CN(C)C(=O)Cn1c2[n+](c3ccccc31)CC(O)CS2 (configuration not stated) | 103% (inactive)
CC(=O)c1[nH]c(C)c(C(=O)NCCc2ccc(C)cc2)c1C | 88% (inactive)
Cc1ccc(Cn2c(C(=O)O)c(CNC3CCCCCC3)c3ccc(C)cc32)cc1 | 74% (inactive)
COc1ccc(NC(=O)CSc2c3c(nc4ccc(Cl)cc24)CCCC3)cc1Cl | 75% (inactive)
Nc1c(-c2nc(-c3ccc4c(c3)OCO4)cs2)c2ccccn2c1C(=O)c1ccccc1 | 86% (inactive)
CC(C)c1ccc(C2N=C(N)Nc3nc4ccccc4n32)cc1 (configuration not stated) | 93% (inactive)
CCCOC(=O)c1cccc(Nc2nc(C(=O)OCC)nc3ccccc23)c1 | 44% (inactive)
COc1ccc(NC(=O)c2ccco2)cc1NC(=O)C(C)Oc1ccc(Cl)cc1Cl (configuration not stated) | 6% (active)
CCN(CC)C(=O)CSc1nc2ccccc2c(=O)n1CC | 107% (inactive)
Cc1ccc(-c2nc3ccccc3[nH]2)cc1NC(=O)COc1ccc(Cl)cc1Cl | 45% (inactive)

Compound | survival
CSc1ncc(C(=O)NCc2ccc(C)cc2)c(C)n1 | 73% (inactive)
COC(=O)Cn1c(SCCOc2ccccc2OC)nc2ccccc21 | 91% (inactive)
C#CCNc1nc(CC(C)C)nc2c1nnn2Cc1ccccc1 | 101% (inactive)
CCCN1C(C(=O)c2ccccc2)=C(OC(=O)COc2ccc(C)cc2)c2ccccc2S1(=O)=O | 25% (inactive)
CCCCN(Cc1ccco1)C(=O)c1cc2c(s1)-c1c(C)cccc1OC2 | 13% (active)
Cc1ccc(-n2ncc3c(N(CCO)Cc4ccccc4)ncnc32)cc1 | 0% (active)
CCc1ccc(-n2c(=O)c3cccnc3n2CC(=O)Nc2cc(OC)ccc2OC)cc1 | 74% (inactive)
O=C(Nc1cc(-c2nc3ccccc3o2)ccc1Cl)c1sc2c([N+](=O)[O-])cccc2c1Cl | 96% (inactive)
COc1ccc(NC(=O)c2noc3c2CCCC3)cc1Cl | 82% (inactive)
Cc1cc(C)cc(NC(=O)CCCc2nnc3n(CC(C)C)c(=O)c4sccc4n23)c1 | 97% (inactive)
CCOC(=O)c1c(NC(=O)c2ccccc2OCC)sc2c1CCC(CC)C2 (configuration not stated) | -1% (active)
CCCCCn1c(CNC(=O)c2ccccc2)nc2ccccc21 | 89% (inactive)
CCOc1ccccc1NC(=O)c1ccc(F)c(S(=O)(=O)NCc2ccc3c(c2)OCO3)c1 | 63% (inactive)
CCOc1cccc(CNc2ccc(O)cc2)c1OCc1ccccc1Cl | 54% (inactive)
CCCN1C(C(=O)c2ccccc2)=C(OC(=O)COc2ccccc2)c2ccccc2S1(=O)=O | 72% (inactive)
COc1ccc(N2CCN(c3ncnc4c3nc3n4CCCCC3)CC2)cc1 | 73% (inactive)
Cc1cccc(-n2c(SCC(=O)Nc3ccccc3Cl)nc3n[nH]c(C)c3c2=N)c1 | 72% (inactive)
COc1ccc(-c2cccc(NS(=O)(=O)c3ccc(C)s3)c2)nn1 | 91% (inactive)
Cc1ccc(-n2ncc(C(=O)NCCN3CCCC3)c2C2CCN(C(=O)OC(C)(C)C)CC2)cc1 | 153% (inactive)
CC(C)(C)CC(=O)NCC(c1ccc2c(c1)OCO2)N1CCOCC1 (configuration not stated) | 73% (inactive)
Cc1ccc2nc(NC(=O)CSc3nccn3Cc3ccc(F)cc3)sc2c1 | 80% (inactive)
Cc1ccccc1OCC(=O)Nc1sc2c(c1C(=O)OC(C)C)CCCC2 | 69% (inactive)
COc1cccc(/C=C(\C#N)c2nc3ccc(C)cc3[nH]2)c1 | 53% (inactive)

Compound | survival
COc1ccc(Nc2cc(C(=O)NCc3cccs3)c3ccccc3n2)cc1 | 145% (inactive)
O=C(O)CCSc1nnnn1-c1ccccc1 | 114% (inactive)
Cc1nn(C)c2c1c(-c1ccccc1)cc(=O)n2Cc1c(F)cccc1Cl | -6% (active)
Cc1ccc(NC(=O)c2cc(-c3ccc4c(c3)OCO4)on2)cc1 | 105% (inactive)
CCCn1c2ccccc2c2cnn(CC(=O)N3CCN(c4ccccc4F)CC3)c(=O)c21 | -6% (active)
COc1ccc(-c2cc(C(F)(F)F)nc(SCC(=O)N3CCC(C)CC3)n2)cc1 | 55% (inactive)
Cc1ccc(-n2nc(C(=O)Nc3ccc(C)c(F)c3)c(=O)n(C)c2=O)cc1 | 68% (inactive)
CC(C)(C)OC(=O)N1CCC(c2c(C(=O)NCc3ccc(F)cc3)cnn2-c2ccc(F)cc2)CC1 | -6% (active)
CCOC(=O)C1CCN(C(c2ccccc2OC)c2c(O)cc(C)n(CCOC)c2=O)CC1 (configuration not stated) | 70% (inactive)
Cc1c(C(=O)OCC2CCCCC2)[nH]c2c1C(=O)CC(c1ccccc1Cl)C2 (configuration not stated) | 92% (inactive)
CC(C)c1ccc(S(=O)(=O)c2nnn3c2nc(N2CCCC2)c2sccc23)cc1 | 89% (inactive)
O=C(CCCCCn1c(=O)[nH]c2ccccc2c1=O)NCCc1ccccc1 | 92% (inactive)
CCOc1ccc(C2C(=O)N(C3CCCCC3)CC(=O)N2CCc2ccccc2)cc1OC (configuration not stated) | 117% (inactive)
Cc1ccc(NC(=O)[C@H](Cc2ccccc2)N2Cc3ccccc3C2=O)cc1F | 78% (inactive)
O=C(NC1CC(=O)N(c2ccccc2)C1)c1ccc(S(=O)(=O)N2CCOCC2)cc1 (configuration not stated) | 14% (active)
CCCCNC(=O)c1sc2ncccc2c1-n1cccc1 | 47% (inactive)
Cc1ccc(-c2cc(C(=O)NCc3ccccc3)c3c(-c4ccc(C)cc4)[nH]nc3n2)cc1 | 75% (inactive)
CCCSCCCNC(=O)c1ccc2c(c1)sc1nc(-c3ccc(OCC)cc3)cn12 | 85% (inactive)
CCOCN(C(=O)Cn1c(C)nc2ccccc21)c1c(C)cccc1CC | 124% (inactive)
COc1cccc(C(=O)c2cn(CC(=O)NCCc3ccccc3)c3nc(C)ccc3c2=O)c1 | 64% (inactive)
COc1cccc(-c2cc(C(F)(F)F)nc(NCc3ccc(F)cc3)n2)c1 | 0% (active)
CCc1ccc(OCCn2c(C3CC(=O)N(Cc4ccc(F)cc4)C3)nc3ccccc32)cc1 (configuration not stated) | -14% (active)
O=C(Cn1cc(S(=O)(=O)N2CCN(c3ccccc3F)CC2)c2ccccc2c1=O)Nc1ccc(F)cc1Cl | 129% (inactive)
